Experimental data published in PubChem BioAssay.

Experiment: COS7 lysate on small-molecule microarray, probe aHis, 635 nm (AID 1123);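 note: z-score combines 667nm fluorescence intensity with signal-to-noise per printed compound spot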
Details: COS7 cell lysate, fluorescence, higher = more signal

Q: Which composite z-score does the source give for `[N-]=[N+]=Nc1ccccc1C[C@]1(C(N)=O)N=C(c2ccc(OCCCO)cc2)O[C@H]1c1ccccc1N=[N+]=[N-]` here?
A: The composite z-score was 0.0754.

Q: Which composite z-score does the source give for `COc1cc(CO)cc(I)c1O[C@H]1C=C(C(=O)NCCO)C[C@@H](NCc2ccc(F)cc2)[C@@H]1O` here?
A: Its composite z-score is 0.369.

Q: For `CCCC[C@@H]1C[C@H]1[C@@H](NC(=O)c1cccs1)c1ccc(C(F)(F)F)cc1`, which composite z-score is on record?
A: Its composite z-score is -0.559.

Q: Which composite z-score does the source give for `COCCOC(=O)N1C(=O)[C@@]2(c3cc(C#CC4=CCCCC4)ccc31)[C@H](C(N)=O)[C@H]1C(=O)O[C@H](c3ccccc3)[C@H](c3ccccc3)N1[C@@H]2c1ccccc1OCCO` here?
A: Its composite z-score is 1.59.

Q: For `O=C1OCCC=C[C@H]2OC34C=CCN(Cn5nnc6ccccc65)C(=O)[C@H]3N(CCCCCCO)C(=O)[C@@H]4C12` (stereo partly specified), which composite z-score is on record?
A: Its composite z-score is -0.591.

Q: For `Cc1ccc(S[C@]2(C(=O)O)CC(=O)N(Cc3cc(C(F)(F)F)cc(C(F)(F)F)c3)[C@@H]2c2ccc(CO)cc2)cc1`, which composite z-score is on record?
A: Its composite z-score is 1.23.

Experiment: compound binding in COS7 lysate, probe aLAP1, primary screen, cell lysate, small-molecule microarray (AID 1124);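 note: lysate comes from COS7 cells expressing LAP1 and is applied at 0.3 µg/mL; score merges spot fluorescence near 667 nm with signal-to-noise over triplicate slides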
Details: probe aLAP1, fluorescence, higher = more signal

Q: For `CCOC(=O)C[C@H]1[C@H](OC(=O)c2ccccc2-c2ccccc2)[C@@H](NC(=O)c2ccc(-c3ccccc3)cc2)c2cc(OCCCO)ccc2N1C(=O)c1ccc2ccccc2n1`, which composite z-score is on record?
A: The composite z-score was 0.272.

Q: For `C=CCC(OC(C)=O)[C@@H]1[C@@H](N(Cc2ccc(-c3ccccc3)cc2)C(=O)Cc2ccc(F)cc2)c2cc(OCCCO)ccc2N1C(=O)Cc1ccc(OC)cc1` (stereo partly specified), which composite z-score is on record?
A: Its composite z-score is 0.0514.

Q: With `O=C(NCC(F)(F)F)[C@@H]1c2ccccc2C(=O)N(Cc2ccc(OC(F)(F)F)cc2)[C@H]1c1ccc(CO)cc1` as the molecule, how does the composite z-score read?
A: Its composite z-score is 0.203.

Q: Which composite z-score does the source give for `COC(=O)CCCCCCC(=O)Nc1ccc(NC(=O)CCCC[P+](c2ccccc2)(c2ccccc2)c2ccccc2)cc1` here?
A: Its composite z-score is 0.116.

Q: With `CCCCCCc1nc(C2CC2)cc2c1[Si](C(C)C)(C(C)C)OC2` as the molecule, how does the composite z-score read?
A: The composite z-score was -0.0031.

Q: With `O=C1O[C@H](c2ccccc2)[C@H](c2ccccc2)N2[C@H]1[C@@H](C(=O)Nc1nc3ccccc3s1)[C@]1(C(=O)Nc3ccccc31)[C@H]2c1ccc(OCCO)cc1` as the molecule, how does the composite z-score read?
A: The composite z-score was 0.328.

Q: Which composite z-score does the source give for `C=C(/C(=C/C[C@H](OC(=O)c1ccncc1)c1ccc(CO)o1)c1cc(C(=O)OC)ccc1OC)C(C)C` here?
A: Its composite z-score is 0.285.

Q: With `CN(C)C(=O)[C@@]1(CCS(=O)(=O)c2ccccc2)N=C(c2ccc(OCCCO)cc2)O[C@H]1c1ccccc1` as the molecule, how does the composite z-score read?
A: The composite z-score was 0.862.

Q: For `O=C1OCCC/C=C\[C@H]2OC34C=CCN(CCN5CCOCC5)C(=O)[C@H]3N(CCCCCCO)C(=O)[C@@H]4C12` (stereo partly specified), which composite z-score is on record?
A: Its composite z-score is 1.57.

Q: For `O=C1C2C=CC(C(O)c3ccc(Br)cc3)N(Nc3ccccc3F)C2C(=O)N1c1ccccc1` (stereo unspecified), which composite z-score is on record?
A: The composite z-score was 0.358.

Q: With `CCCCC(=C=CC[C@@H](O)c1ccccc1OCCO)C[C@@H](O)COCc1ccccc1` as the molecule, how does the composite z-score read?
A: Its composite z-score is 0.207.

Q: Which composite z-score does the source give for `O=C1O[C@@H](c2ccccc2)[C@@H](c2ccccc2)N2[C@@H](c3ccc(O)cc3)[C@]3(C(=O)Nc4ccc(C#CC5=CCCCC5)cc43)[C@@H](C(=O)NC[C@H](O)c3ccccc3)[C@H]12` here?
A: Its composite z-score is 0.553.

Q: For `NC(=O)NCC#Cc1ccc2c(c1)[C@]1(C(=O)N2)[C@H](C(=O)NC[C@H](O)c2ccccc2)[C@H]2C(=O)O[C@H](c3ccccc3)[C@H](c3ccccc3)N2[C@@H]1c1ccc(OCCO)cc1`, which composite z-score is on record?
A: Its composite z-score is 0.587.

Q: Which composite z-score does the source give for `CC(C)N1CC=CC23O[C@@H]4C=CCOC(=O)[C@@H]4[C@H]2C(=O)N(CCCO)[C@@H]3C1=O` (stereo partly specified) here?
A: Its composite z-score is 0.633.

Q: With `N#Cc1ccc(C(O)C2C=CC3C(=O)N(c4ccccc4)C(=O)C3N2Nc2ccccc2)cc1` (stereo unspecified) as the molecule, how does the composite z-score read?
A: The composite z-score was 0.736.

Q: Which composite z-score does the source give for `CCCCN1CC=CC23O[C@@H]4/C=C\CCC(C)OC(=O)C4[C@H]2C(=O)N(C(CO)C(C)C)[C@@H]3C1=O` (stereo partly specified) here?
A: Its composite z-score is 1.13.

Q: For `C=CCN1Cc2ccccc2[C@H]2OC(c3ccc(OCCCO)cc3)=N[C@@]2(CC=C)C1=O`, which composite z-score is on record?
A: Its composite z-score is 0.373.

Q: With `CC(CO)N1C(=O)[C@@H]2[C@H]3C(=O)OCC=C[C@H]3OC23C=CCN(CCN2CCOCC2)C(=O)[C@@H]13` (stereo partly specified) as the molecule, how does the composite z-score read?
A: Its composite z-score is -0.586.

Q: For `CCCCCCc1nc(-c2cc(C)c(OC)c(C)c2)c(C)c2c1[Si](C(C)C)(C(C)C)OC2`, which composite z-score is on record?
A: Its composite z-score is -0.373.

Q: For `C=C(COC)/C(=C/C[C@H](OC(=O)c1ccncc1)c1ccccc1OCCO)c1cnc2ccccc2c1`, which composite z-score is on record?
A: Its composite z-score is 0.118.

Q: For `CO[C@H]1O[C@H](CO)[C@@H](OC(=O)Nc2ccc3c(c2)OCO3)[C@H](OC(=O)c2cc3ccccc3[nH]2)[C@H]1OC(=O)c1cc2ccccc2[nH]1`, which composite z-score is on record?
A: Its composite z-score is 0.0757.

Q: Which composite z-score does the source give for `O=C1N(Cc2ccccc2)c2ccccc2[C@@H]2OC(c3ccc(OCCCO)cc3)=N[C@]12Cc1ccccc1` here?
A: Its composite z-score is -0.327.

Q: Which composite z-score does the source give for `CCOC(=O)c1ccc(NC(=O)O[C@H]2[C@H](OC(=O)Nc3ccc4c(c3)OCO4)[C@@H](OC(=O)Nc3ccc4c(c3)OCO4)[C@@H](OC)O[C@@H]2CO)cc1` here?
A: The composite z-score was 0.535.

Q: Which composite z-score does the source give for `C=CCC(OC(C)=O)[C@@H]1[C@@H](N(Cc2cccc3ccccc23)C(=O)Cc2ccc(OC)cc2)c2cc(OCCCO)ccc2N1C(=O)c1ccc2ccccc2n1` (stereo partly specified) here?
A: Its composite z-score is 0.449.

Q: Which composite z-score does the source give for `COCCCNC(=O)[C@@]1(Cc2ccccc2CN=[N+]=[N-])N=C(c2ccc(OCCCO)cc2)O[C@H]1c1ccccc1` here?
A: Its composite z-score is 0.832.

Q: For `COC(=O)[C@@]1(Cc2ccccc2)[C@H]2c3cc(C(=O)N(C)C)n(CCc4ccc(O)c(OC)c4)c3C[C@H]2CN1C(=O)c1ccccc1`, which composite z-score is on record?
A: Its composite z-score is 0.638.

Q: For `CN1C(=O)C2C=CC(C(O)COCc3ccccc3)N(N(c3ccccc3)c3ccccc3)C2C1=O` (stereo unspecified), which composite z-score is on record?
A: The composite z-score was 0.0687.

Q: With `CC(c1ccccc1)C(O)C1C=CC2C(=O)N(c3ccccc3)C(=O)C2N1Nc1ccc([N+](=O)[O-])cc1` (stereo unspecified) as the molecule, how does the composite z-score read?
A: Its composite z-score is 0.0001.

Q: Which composite z-score does the source give for `[N-]=[N+]=NCc1ccccc1[C@H]1OC(c2ccc(OCCCO)cc2)=N[C@@]1(CCS(=O)(=O)c1ccccc1)C(=O)N1CCCCC1` here?
A: Its composite z-score is 0.512.

Q: With `[N-]=[N+]=Nc1ccccc1C[C@]1(C(N)=O)N=C(c2ccc(OCCCO)cc2)O[C@H]1c1ccccc1N=[N+]=[N-]` as the molecule, how does the composite z-score read?
A: The composite z-score was 0.193.

Q: Which composite z-score does the source give for `COc1cc(CO)cc(I)c1O[C@H]1C=C(C(=O)NCCO)C[C@@H](NCc2ccc(F)cc2)[C@@H]1O` here?
A: The composite z-score was 0.205.

Q: For `CCCC[C@@H]1C[C@H]1[C@@H](NC(=O)c1cccs1)c1ccc(C(F)(F)F)cc1`, which composite z-score is on record?
A: The composite z-score was 0.0126.

Q: For `COCCOC(=O)N1C(=O)[C@@]2(c3cc(C#CC4=CCCCC4)ccc31)[C@H](C(N)=O)[C@H]1C(=O)O[C@H](c3ccccc3)[C@H](c3ccccc3)N1[C@@H]2c1ccccc1OCCO`, which composite z-score is on record?
A: Its composite z-score is 0.806.

Q: Which composite z-score does the source give for `O=C1OCCC=C[C@H]2OC34C=CCN(Cn5nnc6ccccc65)C(=O)[C@H]3N(CCCCCCO)C(=O)[C@@H]4C12` (stereo partly specified) here?
A: The composite z-score was 0.755.

Q: With `Cc1ccc(S[C@]2(C(=O)O)CC(=O)N(Cc3cc(C(F)(F)F)cc(C(F)(F)F)c3)[C@@H]2c2ccc(CO)cc2)cc1` as the molecule, how does the composite z-score read?
A: The composite z-score was 0.549.
